Assay results as given in the supplement of paper PMC12669032.
Unmarked numbers belong to inactive results.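 Rule for the calls: active = AUC reduced over 20% with Padj below 0.05 in at least 2 of 3 replicates; inactive = otherwise.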

Legend:
[1] = tested on: Roseburia intestinalis; test: growth AUC relative to DMSO control (median of replicates) (fraction); higher = more growth (less inhibition), active = hit call of the paper; conditions: 20 µM; 24 h
In short: (§1)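 Each value is the median of three biological replicates, grown on separate days, of a gut bacterial monoculture incubated anaerobically at 37 °C in mGAM with 20 µM compound (1% DMSO). Cultures started at OD600 0.05 and were read at OD600 hourly for 24 h, with the minimum OD set to 0. Area under the growth curve was normalised to the plate median of solvent-only wells, or to row and column medians on the industrial chemical plate.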

[2] = tested on: Streptococcus salivarius; test: as above; conditions: 20 µM; 24 h
In short: as §1

Row | Structure (SMILES) | growth AUC [1] | growth AUC [2]
1 | CC(Oc1ccc(Oc2ncc(C(F)(F)F)cc2Cl)cc1)C(=O)O (configuration not stated) | 1.03 | 0.981
2 | CNC(=O)Oc1cccc2c1OC(C)(C)C2O (configuration not stated) | 0.979 | 1.02
3 | ClC1(Cl)C2(Cl)C3(Cl)C4(Cl)C(Cl)(Cl)C5(Cl)C3(Cl)C1(Cl)C5(Cl)C24Cl (configuration not stated) | 0.958 | 0.922
4 | CN(C)C1CSSSC1.O=C(O)C(=O)O | 1.2 | 0.994
5 | O=C(O)CCl | 0.962 | 0.979
6 | O=C(O)C(F)(F)C(F)(F)C(F)(F)C(F)(F)C(F)(F)C(F)(F)C(F)(F)C(F)(F)C(F)(F)F | 0.96 | 0.942
7 | CCOP(=O)(NC(C)C)Oc1ccc(SC)c(C)c1 (configuration not stated) | 1.02 | 0.951
8 | NCCO.O=C(O)c1nc(Cl)ccc1Cl | 1.03 | 1.05
9 | C=CCN=C=S | 0.986 | 0.994
10 | O=C(Nc1ccccc1)c1ccccc1I | 1 | 1.03
11 | N#Cc1c[nH]cc1-c1cccc(Cl)c1Cl | 1.14 | 0.929
